# Data from PubChem BioAssay AID1159580 (chemical genetic matrix, 2015).
# Several values for one entry are separate records, joined by “and”; a condition that tells them apart may be missing. Identical values can stand only once. In all, about 5,500 compounds went through this assay and about 2,000 (36%) were called active. About 18% were inconclusive and are not listed. Some of the results follow. Unmarked numbers belong to inactive results. Cut-off read from the data, not from the text of the source: active = normalized growth mostly below about 0.91 (no sharp cut-off); inconclusive = no clear call, values can overlap the other calls; inactive = mostly above about 0.92.
# Assay: chemical genetic growth profiling, strain panel (AID 1159580);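 note: tested at 20 µM; growth read once vehicle control cultures reached saturation at 30 °C; 1 = growth at the plate median or of vehicle wells; lower values mean less growth of the strain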
# Settings: growth OD
# [1] = S. cerevisiae deletion strains, locus YDL101C, strain DUN1, stronger effect = lower value
# [2] = S. cerevisiae deletion strains, locus YHR030C, strain SLT2, stronger effect = lower value
structure (smiles),measurement,setting,value
Cc1cc(=O)[nH]c(-c2ccccn2)n1,normalized growth,"S. cerevisiae deletion strains, locus YAL013W, strain DEP1, stronger effect = lower value",1.01 and 0.994
same,normalized growth,"S. cerevisiae deletion strains, locus YBR229C, strain ROT2, stronger effect = lower value",1.01
same,normalized growth,"S. cerevisiae deletion strains, locus YCL061C, strain MRC1, stronger effect = lower value",1 and 0.995
same,normalized growth,[1],0.994
same,normalized growth,"S. cerevisiae deletion strains, locus YDL134C, strain PPH21, stronger effect = lower value",1.02
same,normalized growth,"S. cerevisiae deletion strains, locus YDR150W, strain NUM1, stronger effect = lower value",0.912 and 1.02
same,normalized growth,"S. cerevisiae deletion strains, locus YEL061C, strain CIN8, stronger effect = lower value",0.993 and 1.01
same,normalized growth,"S. cerevisiae deletion strains, locus YGR078C, strain PAC10, stronger effect = lower value",1 and 1.01
same,normalized growth,"S. cerevisiae deletion strains, locus YGR229C, strain SMI1, stronger effect = lower value",1.02
same,normalized growth,[2],1.02 and 1.03
same,normalized growth,"S. cerevisiae deletion strains, locus YHR087W, strain rtc3, stronger effect = lower value",1.01
same,normalized growth,"S. cerevisiae deletion strains, locus YJR043C, strain POL32, stronger effect = lower value",1.01
same,normalized growth,"S. cerevisiae deletion strains, locus YJR075W, strain HOC1, stronger effect = lower value",1.04 and 1.01
same,normalized growth,"S. cerevisiae deletion strains, locus YLR039C, strain RIC1, stronger effect = lower value",0.993 and 1.05
same,normalized growth,"S. cerevisiae deletion strains, locus YLR058C, strain SHM2 (second series), stronger effect = lower value",1.01 and 1.02
same,normalized growth,"S. cerevisiae deletion strains, locus YLR085C, strain ARP6, stronger effect = lower value",0.91 and 1.03
same,normalized growth,"S. cerevisiae deletion strains, locus YLR262C, strain YPT6, stronger effect = lower value",0.993 and 1.02
same,normalized growth,"S. cerevisiae deletion strains, locus YML094W, strain GIM5, stronger effect = lower value",0.965 and 1.01
same,normalized growth,"S. cerevisiae deletion strains, locus YMR219W, strain ESC1, stronger effect = lower value",1.01
same,normalized growth,"S. cerevisiae deletion strains, locus YMR263W, strain SAP30, stronger effect = lower value",0.943 and 0.992
same,normalized growth,"S. cerevisiae deletion strains, locus YMR307W, strain GAS1, stronger effect = lower value",1.07
same,normalized growth,"S. cerevisiae deletion strains, locus YNL153C, strain GIM3, stronger effect = lower value",1 and 0.995
same,normalized growth,"S. cerevisiae deletion strains, locus YNL298W, strain CLA4 (second series), stronger effect = lower value",0.986 and 1.02
same,normalized growth,"S. cerevisiae deletion strains, locus YNL322C, strain KRE1, stronger effect = lower value",1.01 and 1
same,normalized growth,"S. cerevisiae deletion strains, locus YNR030W, strain Alg12, stronger effect = lower value",1.02
same,normalized growth,"S. cerevisiae deletion strains, locus YOL006C, strain TOP1, stronger effect = lower value",1.09
same,normalized growth,"S. cerevisiae deletion strains, locus YPL055C, strain LGE1, stronger effect = lower value",0.936 and 1
same,normalized growth,"S. cerevisiae deletion strains, locus YPL241C, strain CIN2, stronger effect = lower value",1.03
same,normalized growth,"S. cerevisiae deletion strains, locus YPR135W, strain CTF4, stronger effect = lower value",0.997 and 1.01
same,normalized growth,"S. cerevisiae strains, strain wild type, stronger effect = lower value",1.01
C=CCc1c(CCC)nc(-c2ccccn2)[nH]c1=O,normalized growth,"S. cerevisiae deletion strains, locus YAR019C, strain CDC15, stronger effect = lower value",0.931
same,normalized growth,"S. cerevisiae deletion strains, locus YBL105C, strain PKC1, stronger effect = lower value",0.945
same,normalized growth,"S. cerevisiae deletion strains, locus YBR135W, strain CKS1, stronger effect = lower value",0.95
same,normalized growth,"S. cerevisiae deletion strains, locus YBR136W, strain MEC1, stronger effect = lower value",0.933
same,normalized growth,"S. cerevisiae deletion strains, locus YBR160W, strain CDC28, stronger effect = lower value",0.947
same,normalized growth,"S. cerevisiae deletion strains, locus YDL017W, strain CDC7, stronger effect = lower value",0.931
same,normalized growth,"S. cerevisiae deletion strains, locus YDL028C, strain MPS1, stronger effect = lower value",0.931
same,normalized growth,[1],0.945
same,normalized growth,"S. cerevisiae deletion strains, locus YDL108W, strain KIN28, stronger effect = lower value",0.937
same,normalized growth,"S. cerevisiae deletion strains, locus YDL132W, strain cdc53, stronger effect = lower value",0.936
same,normalized growth,"S. cerevisiae deletion strains, locus YDL214C, strain PRR2, stronger effect = lower value",0.893
same,normalized growth,"S. cerevisiae deletion strains, locus YDR052C, strain DBF4, stronger effect = lower value",0.955
same,normalized growth,"S. cerevisiae deletion strains, locus YDR054C, strain cdc34, stronger effect = lower value",0.916
same,normalized growth,"S. cerevisiae deletion strains, locus YDR226W, strain ADK1, stronger effect = lower value",0.94
same,normalized growth,"S. cerevisiae deletion strains, locus YDR477W, strain SNF1, stronger effect = lower value",0.891
same,normalized growth,"S. cerevisiae deletion strains, locus YER123W, strain YCK3, stronger effect = lower value",0.772
same,normalized growth,"S. cerevisiae deletion strains, locus YER133W, strain GLC7, stronger effect = lower value",0.912
same,normalized growth,"S. cerevisiae deletion strains, locus YFL009W, strain cdc4, stronger effect = lower value",0.928
same,normalized growth,"S. cerevisiae deletion strains, locus YFL029C, strain CAK1, stronger effect = lower value",0.92
same,normalized growth,"S. cerevisiae deletion strains, locus YFR003C, strain YPI1, stronger effect = lower value",0.952
same,normalized growth,"S. cerevisiae deletion strains, locus YFR019W, strain FAB1, stronger effect = lower value",0.939
same,normalized growth,"S. cerevisiae deletion strains, locus YFR028C, strain CDC14, stronger effect = lower value",0.945
same,normalized growth,"S. cerevisiae deletion strains, locus YGR040W, strain KSS1, stronger effect = lower value",0.893
same,normalized growth,"S. cerevisiae deletion strains, locus YGR052W, strain FMP48, stronger effect = lower value",0.904
same,normalized growth,"S. cerevisiae deletion strains, locus YGR092W, strain DBF2, stronger effect = lower value",0.752
same,normalized growth,[2],0.875
same,normalized growth,"S. cerevisiae deletion strains, locus YHR079C, strain IRE1, stronger effect = lower value",0.701
same,normalized growth,"S. cerevisiae deletion strains, locus YHR082C, strain KSP1, stronger effect = lower value",0.883
same,normalized growth,"S. cerevisiae deletion strains, locus YHR205W, strain SCH9, stronger effect = lower value",0.983
same,normalized growth,"S. cerevisiae deletion strains, locus YIL147C, strain SLN1, stronger effect = lower value",0.931
same,normalized growth,"S. cerevisiae deletion strains, locus YJL095W, strain BCK1, stronger effect = lower value",0.784
same,normalized growth,"S. cerevisiae deletion strains, locus YJL128C, strain PBS2, stronger effect = lower value",0.96
same,normalized growth,"S. cerevisiae deletion strains, locus YJL157C, strain FAR1, stronger effect = lower value",0.867
same,normalized growth,"S. cerevisiae deletion strains, locus YJR016C, strain ILV3, stronger effect = lower value",0.94
same,normalized growth,"S. cerevisiae deletion strains, locus YJR066W, strain TOR1 (second series), stronger effect = lower value",0.767
same,normalized growth,"S. cerevisiae deletion strains, locus YJR066W, strain TOR1, stronger effect = lower value",0.748
same,normalized growth,"S. cerevisiae deletion strains, locus YKL048C, strain ELM1, stronger effect = lower value",0.966
same,normalized growth,"S. cerevisiae deletion strains, locus YKL067W, strain YNK1, stronger effect = lower value",0.902
same,normalized growth,"S. cerevisiae deletion strains, locus YKL101W, strain HSL1, stronger effect = lower value",0.896
same,normalized growth,"S. cerevisiae deletion strains, locus YKL193C, strain SDS22, stronger effect = lower value",0.936
same,normalized growth,"S. cerevisiae deletion strains, locus YKL203C, strain TOR2, stronger effect = lower value",0.926
same,normalized growth,"S. cerevisiae deletion strains, locus YLR113W, strain HOG1, stronger effect = lower value",0.733 (active)
same,normalized growth,"S. cerevisiae deletion strains, locus YLR133W, strain CKI1, stronger effect = lower value",0.886
same,normalized growth,"S. cerevisiae deletion strains, locus YLR403W, strain SFP1, stronger effect = lower value",0.892
same,normalized growth,"S. cerevisiae deletion strains, locus YML070W, strain DAK1, stronger effect = lower value",0.884
same,normalized growth,"S. cerevisiae deletion strains, locus YMR001C, strain CDC5, stronger effect = lower value",0.937
same,normalized growth,"S. cerevisiae deletion strains, locus YMR205C, strain PFK2 (second series), stronger effect = lower value",0.901
same,normalized growth,"S. cerevisiae deletion strains, locus YMR277W, strain FCP1, stronger effect = lower value",0.944
same,normalized growth,"S. cerevisiae deletion strains, locus YNL006W, strain LST8, stronger effect = lower value",0.943
same,normalized growth,"S. cerevisiae deletion strains, locus YNL020C, strain ARK1, stronger effect = lower value",0.877
same,normalized growth,"S. cerevisiae deletion strains, locus YNL161W, strain CBK1, stronger effect = lower value",0.945
same,normalized growth,"S. cerevisiae deletion strains, locus YNL183C, strain NPR1, stronger effect = lower value",0.825
same,normalized growth,"S. cerevisiae deletion strains, locus YNL207W, strain RIO2, stronger effect = lower value",0.924
same,normalized growth,"S. cerevisiae deletion strains, locus YNL222W, strain SSU72, stronger effect = lower value",0.945
same,normalized growth,"S. cerevisiae deletion strains, locus YNL307C, strain MCK1 (second series), stronger effect = lower value",0.84
same,normalized growth,"S. cerevisiae deletion strains, locus YOL078W, strain AVO1, stronger effect = lower value",0.933
same,normalized growth,"S. cerevisiae deletion strains, locus YOL136C, strain PFK27, stronger effect = lower value",0.883
same,normalized growth,"S. cerevisiae deletion strains, locus YOR061W, strain CKA2, stronger effect = lower value",0.877
same,normalized growth,"S. cerevisiae deletion strains, locus YOR119C, strain RIO1, stronger effect = lower value",0.905
same,normalized growth,"S. cerevisiae deletion strains, locus YOR231W, strain MKK1, stronger effect = lower value",0.73
same,normalized growth,"S. cerevisiae deletion strains, locus YOR329C, strain SCD5, stronger effect = lower value",0.941
same,normalized growth,"S. cerevisiae deletion strains, locus YPL031C, strain PHO85, stronger effect = lower value",0.891
same,normalized growth,"S. cerevisiae deletion strains, locus YPL153C, strain RAD53, stronger effect = lower value",0.864
same,normalized growth,"S. cerevisiae deletion strains, locus YPL204W, strain HRR25, stronger effect = lower value",0.856
same,normalized growth,"S. cerevisiae deletion strains, locus YPL209C, strain IPL1, stronger effect = lower value",0.94
same,normalized growth,"S. cerevisiae deletion strains, locus YPL256C, strain CLN2, stronger effect = lower value",0.823 (active)
same,normalized growth,"S. cerevisiae deletion strains, locus YPR025C, strain CCL1, stronger effect = lower value",0.945
same,normalized growth,"S. cerevisiae deletion strains, locus YPR106W, strain ISR1, stronger effect = lower value",0.944
same,normalized growth,"S. cerevisiae deletion strains, locus YPR111W, strain DBF20, stronger effect = lower value",0.954
same,normalized growth,"S. cerevisiae deletion strains, strain NNK1, stronger effect = lower value",0.945
same,normalized growth,"S. cerevisiae deletion strains, strain TSCII, stronger effect = lower value",0.929
